Bioassay records as filed in PubChem BioAssay.
Most compounds without a hit are left out; they make up all but 5.3% or so of the library.
Tau fluor counter = counter-screen for tau fibril formation inhibitors. 280,000 tested, 0.93% active. Potency, µM (highest dose often 57.7 µM). tau K18 P301L Alexa594 fluorescence, heparin fibrillization; further: nearly all actives have a fitted effect of over 55% in size
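Human tau K18 P301L (15 uM unlabeled, 0.24 uM Alexa 594-labeled) in 100 mM sodium acetate pH 7 with 20 uM heparin, 6 hr at 37 C. ThT 30 uM added, 1 hr ambient; Alexa 594 FP and total fluorescence read at 555/632 nm.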
Sfp inh = blocks B. subtilis Sfp PPTase activity; Q9F4F7; Biochemical Sfp PPTase activity, qHTS; Potency, µM, most hits filed as inhibitors; 310,000 tested, 3.5% active; AID 1490;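 further: the enzyme is Sfp with the accession as filed and its product quenches rhodamine fluorescence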
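After 15 min at room temperature with compound, 15 nM Sfp received 5 uM rhodamine-CoA plus 12.5 uM BHQ-2-ybbR (50 mM Hepes pH 7.6, 10 mM MgCl2). Rate came from the fluorescence difference over 30 min, ex 525/em 598 nm.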
KDM4E inh = blocks human JMJD2E demethylase activity. B2RXH2. JMJD2E catalytic domain, FDH-coupled NADH fluorescence (FDH is formaldehyde dehydrogenase). Potency, µM (series often up to 57.1 µM), hits mostly inhibitors. 230,000 tested, 1.6% active. AID 2147; active means well fitted inhibition curve with a large enough effect, not every such curve was filed as active; inconclusive means small, poorly fitted or top-dose-only effect, or another doubt; inactive means no such curve, though single readings can be large or run the other way; further: nearly all actives have a fitted effect of over 50% in size
Target sequence (B2RXH2 1-337 limits assumed): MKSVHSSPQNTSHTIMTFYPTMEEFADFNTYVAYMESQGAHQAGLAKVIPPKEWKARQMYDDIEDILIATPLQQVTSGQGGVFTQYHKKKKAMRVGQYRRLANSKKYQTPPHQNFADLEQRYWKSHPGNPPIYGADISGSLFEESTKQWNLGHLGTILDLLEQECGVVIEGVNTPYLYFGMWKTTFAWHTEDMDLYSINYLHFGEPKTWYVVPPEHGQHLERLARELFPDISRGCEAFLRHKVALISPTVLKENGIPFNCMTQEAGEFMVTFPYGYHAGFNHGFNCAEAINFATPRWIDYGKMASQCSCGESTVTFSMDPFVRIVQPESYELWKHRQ
FBPA coupling cs = coupling enzyme interference in Giardia aldolase counter-screen | coupling enzyme system counterscreen, AmpLite Red fluorescence | activity change, negative = inhibition, % at 58.2 µM, hits read low | 290,000 tested, 0.67% active; in the data active means activity change below about -30%
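Counterscreen lacking aldolase: glyceraldehyde-3-phosphate coupling-enzyme reagent preincubated 10 min at RT with compound (at 57.5 uM final), then substrate/coupling system with AmpLite Red added; fluorescence read at 525/598 nm after 20 min RT.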
Tau ThT inhib = tau fibrillization inhibition (ThT binding). 270,000 tested, 2.1% active. Potency, µM (doses to about 57.4 µM), actives largely listed as inhibitors. AID 1460. P10636. recombinant tau K18 P301L (four-repeat tau fragment), heparin-induced fibrillization, ThT fluorescence; further: nearly all actives have a fitted effect of over 55% in size
Target sequence (P10636 561-689 P618L limits assumed): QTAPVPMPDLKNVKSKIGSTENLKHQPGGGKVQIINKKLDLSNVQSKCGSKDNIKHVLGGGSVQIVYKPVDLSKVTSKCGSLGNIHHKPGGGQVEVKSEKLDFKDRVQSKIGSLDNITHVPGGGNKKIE
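Recombinant human tau K18 fragment […] carrying P301L, 15 uM unlabeled plus 0.24 uM Alexa 594-labeled, was fibrillized with 20 uM heparin in 100 mM sodium acetate pH 7 for 6 hr at 37 C; 30 uM ThT fluorescence read after 1 hr.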
Tau fibril FP = inhibitors of human tau fibril formation; P10636; K18 P301L tau heparin fibrillization, Alexa594 FP, 6 h; Potency, µM (titrated, usually from 57.7 µM), usual class: inhibitors; 280,000 tested, 0.39% active; AID 1468; further: nearly all actives have a fitted effect of over 55% in size
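Human tau K18 […] P301L fragment, 15 uM unlabeled plus 0.24 uM Alexa 594-labeled tau (final), with compound and 20 uM heparin in 100 mM sodium acetate pH 7; 6 hr at 37 C, then Alexa 594 FP read.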
Hits are given with their value; - = inactive; ? = inconclusive; . = not tested or not shown; [ ] = dose if it differs, or a comment. Unless noted, the call rests on the fitted dose curve; in most records, active means well fitted curve in the direction sought with a large enough effect; inconclusive means small, poorly fitted or top-dose-only effect, or another doubt; inactive means no such curve, though single readings can be large; an effect the other way counts as inactive or inconclusive.

SMILES	Tau fluor counter	Sfp inh	KDM4E inh	FBPA coupling cs	Tau ThT inhib	Tau fibril FP
Cc1ccc(-c2[nH]nc(N)c2N=Nc2ccccc2C)cc1	11µM[quencher]	-	-	-	16µM	-
O=C1C=C(N2CCN(C3=CC(=O)CCC3)CC2)CCC1	-	-	-	-	25µM	?
O=C(CCN1CCN(c2ccccc2)CC1)c1ccc(Br)cc1	.	-	.	-	.	.
Cc1ccc(-c2nc3ccccc3[nH]2)cc1NC(=O)/C=C/c1ccco1	-	50µM	?	-	?	-
C=Cc1ccc(N=Cc2c(O)ccc3ccccc23)cc1	.	-	.	-30	.	.
CCN1CCN(c2ccc(NC(=O)CCc3c(C)nc4c(-c5ccc(F)cc5)c(C)nn4c3C)cc2)CC1	18µM[quencher]	-	-	-	?	-
CCCCN1CCCC1C(=O)Nc1c(C)cc(C)cc1C (stereo unspecified)	.	-	.	.	.	.
CCC(C)C(=O)Nc1nc(C)c(-c2csc(Nc3cc(OC)ccc3OC)n2)s1 (stereo unspecified)	14µM[quencher]	-	?	-	?	?
COc1cc(OC)cc(C2=Nn3c(nnc3-c3cccc(OC)c3)SC2)c1	.	-	.	-	.	.
O=[N+]([O-])c1ccc(O)c(/C=N/Nc2nn[nH]n2)c1	-	-	14µM	-	?	-
O=C(O)c1ccccc1-c1nc2ccccc2c(=O)[nH]1	-	-	-	-	-	-
CCc1cccc(NC(=O)CSC2=NS(=O)(=O)c3ccccc32)c1	-	14.1µM	-	-	?	-
CC(C)CNc1nc(C#N)nc(Nc2ccccc2)n1	.	.	.	-	.	.
Cc1cccc(C(=O)NC2(C(F)(F)F)N=C(c3ccccc3)N(C3CCCCC3)C2=O)c1 (stereo unspecified)	-	.	.	.	-	-
COc1cccc(-c2nc(CS(=O)CC(=O)N3CCN(c4cccc(C(F)(F)F)c4)CC3)c(C)o2)c1 (stereo unspecified)	-	.	.	.	?	-
CC(=O)c1c(C)[nH]c(C2=NNC(=NCc3ccccc3)SC2)c1C	-	50µM	?	-	?	-
COc1ccc2c(c1)c(=O)c(C(=O)c1ccc(C)cc1)cn2Cc1ccccc1F	-	.	.	.	?	-
c1ccc2c(c1)ncn2Cc1nnc2sc(-c3ccc4c(c3)OCO4)nn12	-	-	?	-	-	-
O=[N+]([O-])c1ccc(O)c(/C=N/Nc2ccc(Cl)nn2)c1	-	-	5.6µM	-	?	-
COc1ccc2cc(CNc3ccccc3)c(=O)n(CC(=O)Nc3ccc(C(C)=O)cc3)c2c1	13µM[quencher]	.	.	.	-	-
Cc1nc2sc(C(=O)O)c(N)c2c2c1COC(C)(C)C2	-	39.8µM	-	-	?	-
C/C(=N\Nc1ccccc1)c1cc2ccccc2oc1=O	?	-	-	-	11.2µM	?
CC(C)N1CC=C2C(C#N)=C(N)C(C#N)(C#N)[C@H](c3ccoc3)[C@H]2C1	-	-	?	-	20µM	?
COc1cc(/C=C2\SC(=N)N(c3ccc4c(c3)OCO4)C2=O)cc(OC)c1O	?	-	-	-	3.2µM	-
CCCN1CCc2c(sc(NC(=S)NC(=O)c3ccccc3)c2C#N)C1	?	50µM	?	-	16µM	-
SMILES	Tau fluor counter	Sfp inh	KDM4E inh	FBPA coupling cs	Tau ThT inhib	Tau fibril FP
CCCCCCCCCCCCCC[N+](C)(C)C	.	11µM	.	.	.	.
NC(=O)c1c(NC(=O)c2cccs2)sc2c1CCCCCC2	-	?	?	-	-	-
Cc1ccc2c(Sc3ccc(Cl)cc3)c(C(=O)NCCC(C)C)[nH]c2c1	?	.	.	.	?	-
N#C/C(=N\Nc1ccc([N+](=O)[O-])cc1)C(=N)N1CCOCC1	-	-	-	-	?	-
CCOc1cc(/C=C2\CN(C)C/C(=C\c3ccc(O)c(OCC)c3)C2=O)ccc1O	.	-	.	-	.	.
CC(/C=C/c1ccccc1)=N\Nc1nc(-c2ccccc2)cs1	11µM[quencher]	-	-	-	7.9µM	-
CCc1ccc(NC(=O)C2CCCN2S(=O)(=O)c2ccc3c(c2)CCCC(=O)N3)cc1 (stereo unspecified)	-	.	.	.	-	-
Cc1ccc(OCC(=O)Nc2ccc3nc(Nc4cccc(Cl)c4)cc(C)c3c2)cc1	?	.	.	.	-	-
COc1cccc(C(=O)NC2CC3CCCC(C2)N3CC(=O)Nc2ccc(N(C)C)cc2)c1 (stereo unspecified)	-	-	-	-	-	-
Oc1ccccc1/C=N/Nc1nn[nH]n1	-	-	?	-	-	-
CC(C)Oc1ccc(C(=O)NC2=NCCS2)cc1	-	35.5µM	-	-	-	-
O=C(Nc1ccc(O)c2c(=O)cc(-c3ccccc3Cl)oc12)c1cc(Cl)cc(Cl)c1	.	56µM	.	-	.	.
CCCCN(C)c1nc(-c2ccco2)c2c(c1C#N)CC(C)(C)OC2	-	35.5µM	?	-	?	-
O=c1cc(-c2ccc(O)c(-c3c(O)cc(O)c4c(=O)cc(-c5ccc(O)cc5)oc34)c2)oc2cc(O)cc(O)c12	?	-	-	-	14µM	?
O=C(N/N=C/c1cccc([N+](=O)[O-])c1)C1COc2ccccc2O1 (stereo unspecified)	-	-	-	-	-	-
COc1ccc(NC(=O)C(Cl)=C(Cl)Cl)cn1	-	-	-	-	-	-
Cc1ccc(/C=c2/sc3nnc(-c4ccccc4Cl)n3c2=O)o1	-	12.6µM	-	-	?	-
Cc1nnc(C)c2c(C)n(Cc3ccc4c(c3)OCO4)c(C)c12	-	-	22µM	-	?	-
CCN1C(=O)/C(=C2/Sc3ccccc3N2CC)SC1=S	.	-	.	-	.	.
CCOC(=O)C1=C(CSc2nc(CC)c(C)cc2C#N)OC(N)=C(C#N)C1c1ccc(OC)cc1 (stereo unspecified)	-	7.9µM	-	-	-	-
O=c1cc(-c2ccccc2)[nH]c2[nH]n(-c3ccccc3)c(=O)c12	-	-	-	-	20µM	?
CC(C)=CCC/C(C)=C/CC/C(C)=C/CC/C(C)=C/CC1=C(C)C(=O)c2ccccc2C1=O	?	?	-	-34	?	-
Cc1ccc(-n2ncc3c(N4CCCCCC4)ncnc32)cc1C	-	.	.	.	?	-
COc1ccc(-c2ccc(OC)c(C3C4C=CCCC4(C)C(=O)N3Cc3ccccc3)c2)cc1 (stereo unspecified)	.	-	.	-	.	.
COc1cc(/C=C/C(=O)NC(=O)c2ccccc2O)ccc1O	.	-	.	.	.	.
CC(C)Sc1ncc(Cl)c(C(=O)Nc2nc3ccc(S(C)(=O)=O)cc3s2)n1	-	.	.	.	-	-
Cc1cc(-c2csc(N)n2)c(C)n1CCc1ccccc1	?	45µM	-	-	?	-
